Test results as given in PMC5540273 (PLoS ONE, 2017).
Values joined by “and” are separate entries in the source; they are usually repeats but may differ in a detail not shown here. Identical values can stand only once.

tested on: ERBB4; details: concentration: 1 μM, replicates: in singlicate; 1 µM; n = 1
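Further: KINOMEscan kinase panel screen.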

Row | Compound | %Inh
1 | NCCNS(=O)(=O)c1ccc(-c2ccnc3[nH]ccc23)cc1 [GSK977617] | 47% and 0%
2 | CC(C)(CN)c1nc(-c2ccc(Cl)c(O)c2)c(-c2ccncc2)[nH]1.O=C(O)C(F)(F)F [SB-477794] | 26% and 35%
3 | Cl.Cl.Cl.Fc1ccc(-c2ncn(C3CCNCC3)c2-c2ccnc(Nc3ccccc3)n2)cc1 [SB-238039] | 47% and 46%

same assay, conditions: concentration: 1 μM, replicates: in singlicate; n = 1

Row | Compound | %Inh
4 | N#Cc1c(N2CCOCC2)sc(-c2ccn[nH]2)c1-c1ccc(Cl)cc1 | 11%
5 | c1ccc(-c2cc(-c3c[nH]nc3-c3ccccn3)ccn2)cc1 [GW576604] | 52%
6 | O=C(NCCCN1CCOCC1)c1cccc(Nc2nccc(Nc3ccc(Oc4ccccc4)cc3)n2)c1 [GW663929] | 79%
7 | CCCCCc1nc2c(N)ncnc2n1CCCCC [SKF-97255] | 0%
8 | Cc1c(Cn2c(C)nn3c(=O)cc(N4CCOC(C)C4)nc23)cccc1C(F)(F)F (stereo not shown) [GSK2344444] | 0%
9 | O=C(NCCNc1ccnc(Nc2ccc(F)cc2)n1)c1cc2ccccc2s1 [GSK1379874] | 51%
10 | CC(C)Oc1ccc2c(-c3ccnc(Nc4ccc(N5CCN(C)CC5)cc4)n3)cnn2n1 [GW696155] | 39%
11 | COc1cc2c(cc1OCCN1CCN(C)CC1)ncc1c3ccc(C#N)cc3[nH]c21 | 29%
12 | CC(=O)Nc1ccc(COc2ccc(Nc3ccnc4cc(-c5ccccn5)ccc34)cc2)cc1.Cl [GW440148] | 73%
13 | CC(C)(C)n1cnc2c(N)ncnc21 [SKF-97359] | 22%
